In PubChem BioAssay (NCI):
Compounds without any hit were thinned out: in the full panel of roughly 83,000, 20% have a hit.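 The endpoint reported here, percent growth, reads 100 for growth as untreated, 0 for no net growth and -100 for all cells dead.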 Values without a mark were called inactive. Activity calls are given as the source filed them. The calls were made as follows: active = growth percent below 10; inactive = the rest.

system: MDA-MB-468 breast; test: NCI-60 one-dose screen, 48 h (100 = growth as untreated, 0 = no growth, -100 = all killed); conditions: 10 µM unless noted

SMILES | growth
COc1cc2nc(N3CCCC3)nc(NCC3CCCCC3)c2cc1OC | -41.2% (active)
CN1CCN(Cc2ccc(NC(=O)c3ccc(C(C)(C)C)c(C#Cc4cnc5cccnn45)c3)cc2C(F)(F)F)CC1 | -6.22% (active)
N#Cc1ccc(S(=O)(=O)Nc2ccc(-c3cnc(N)[nH]3)cc2)cc1 | 97.7%
CCN1CCC[C@H]1c1cc(O)c2c(c1OC)C[C@H]1C[C@H]3[C@H](N)C(=O)C(C(N)=O)=C(O)[C@@]3(O)C(=O)C1=C2O | -18.7% (active)
O=C(CN1C(=O)NC2NC(=O)NC21)N/N=C/c1ccc(Cl)cc1Cl (centres undefined) | 99.9%
C#CCNC(=O)CC[C@@H](C)[C@H]1CC[C@H]2[C@@H]3CC[C@@H]4CC(=O)CC[C@]4(C)[C@H]3CC[C@]12C | -19.7% [100 µM] (active)
COc1ccc(-c2nn(-c3ccc(NC(=O)c4ccc(Cl)c(C(F)(F)F)c4)cc3)cc2-c2ccncc2)cc1Cl | 9.51% (active)
CC1(C)CC[C@]2(C(=O)NCC#CCN3CCOCC3)CC[C@]3(C)C(=CC[C@@H]4[C@@]5(C)Cc6c([nH]c7ccccc67)C(C)(C)[C@@H]5CC[C@]43C)[C@@H]2C1 | 90.8%
Cc1nc2ccccc2c(/C=C/c2ccc(C(F)(F)F)cc2)c1C(=O)/C=C/c1ccccc1 | -51% (active)
COC(=O)c1nc(-c2ccccc2)oc1S(=O)(=O)N1CCN(c2ccc(OC)cc2)CC1 | 22.6%
CC(C)(O)c1cccc(F)c1 | 93.8%
c1ccc(-c2nc3nonc3nc2-c2ccccc2)cc1 | 38.9%
C[C@H]1[C@@H]2[C@H]3CC[C@@H]4[C@@]5(C)Cc6c([nH]c7ccccc67)C(C)(C)[C@@H]5CC[C@@]4(C)[C@]3(C)CC[C@]23CO[C@]1(C)[C@@H](C(=O)/C=C/c1ccccn1)C3 | 99.3%
CC(=O)N(C)c1ccc(Nc2ccc(Nc3ccc(N(C)C(C)=O)cc3)c3c2C(=O)c2ccccc2C3=O)cc1 | 30.9%
COc1ccc(/C=C2\Oc3cc(C)c(Cl)cc3C2=O)cc1OC | 110%
S=C(NCc1ccccc1)N1CCC(CCCC2CCN(C(=S)NCc3ccccc3)CC2)CC1 | 69.1%
COc1ccc(OC)c(/C=C/c2nc(SCc3ccccc3)n(-c3ccc(Cl)cc3)n2)c1 | 34.4%
CC(=O)Nc1nc(C(=O)N2N=C(C)/C(=C/c3ccc(Cl)cc3)C2=O)cs1 | 103%
C=C1c2c(C)nn(-c3ccc(NC(C)=O)cc3)c2N(C)C23CC1C1(C)c4c(C)nn(-c5ccc(NC(C)=O)cc5)c4N(C)C(C)(CC12)C3 (centres undefined) | 14.5%
COc1cc2nc(-c3ccc(-c4nn[nH]n4)cc3)[nH]c(=O)c2cc1OC | 104%
O=[N+]([O-])c1ccc(/C=C/C2(CCl)OCCO2)cc1 | 108%
O=C(/C=C/C12c3ccccc3C(c3ccccc31)C1C(=O)NC(=O)C12)c1ccc(Cl)cc1 (centres undefined) | -19.5% (active)
CC[C@@H](C(=O)[C@@H](C)[C@@H](O)[C@H](C)[C@@H]1O[C@@H]([C@@H](CC)C(=O)N(CC)CC)CC[C@@H]1C)C1O[C@]2(C=CC(=O)[C@]3(CC[C@@](C)([C@H]4CC[C@](O)(CC)[C@H](C)O4)O3)O2)[C@H](C)C[C@@H]1C (some centres undefined) | -12.9% (active)
CCCCN(CCCC)C(=O)CC | 113%
